Out of some 13,000 compounds screened, about 3,200 (25%) showed an effect of 50% or more. Some of the results follow. Peptide text beside a SMILES is read from it. * marks the point of attachment. Octanoyl = CCCCCCCC(=O)*
test system: P. falciparum stage V gametocytes; parameters: BacTiter-Glo ATP luminescence viability of purified stage V gametocytes in 384-well plates, per cent inhibition versus DMSO; details: 48 h, 5 µM; inhibitor

Row | SMILES | % Inhibition
1 | CN1CCC(C(=O)N(Cc2ccc(-c3ccc(CNCCc4ccc(S(C)(=O)=O)cc4)cn3)cc2)C2CCN(Cc3ccccc3)CC2)CC1 [TCMDC-141506] | 104.7%
2 | COc1cc(-n2cnc3cc(-c4ccc([N+](=O)[O-])cc4)sc3c2=O)ccc1OCCN1CCCC1 [TCMDC-138916] | 104.9%
3 | O=C(Nc1cccc(-c2ccc(-c3nc4cc(C(F)(F)F)ccc4[nH]3)s2)c1)c1ccncc1 [TCMDC-136960] | -10.77%
4 | CCN1CCC(N2CCC(C(=O)Nc3cccc(-c4cccc(Cl)c4)c3)CC2)CC1 [TCMDC-124650] | 24.3%
5 | COc1cc(Cc2cnc(N)nc2N)cc(OCCCN2C(=O)c3ccccc3C2=O)c1OC [TCMDC-137365] | 18.85%
6 | CN(C(=O)Nc1ccc(F)cc1)C1CCN(CCCCCNC(=O)/C=C/c2ccc(Cl)c(Cl)c2)CC1 [TCMDC-139492] | -6.373%
7 | Cc1nn(CC(C)C)c2sc(C(=O)N3CCN(S(=O)(=O)c4ccc(C#N)cc4)CC3)cc12 [TCMDC-125045] | 90.92%
8 | Cc1ccc(NC(=O)c2cccc(C#N)c2)cc1-c1ccc(C(=O)Nc2ccncc2)cc1 [TCMDC-133697] | -8.671%
9 | COc1cc(NC(=O)/C=C/c2cc(F)cc(F)c2F)cc(OCCN2CCCCC2)c1 [TCMDC-140932] | -50.87%
10 | Cc1nnc2c(NC(=O)NC3CCCC3)cc3ccc(-c4cccc(CN5CCN(C)CC5)c4)cc3n12 [TCMDC-136730] | 98.59%
11 | CN1CCC(c2cc3c(cc2Br)CCN3C(=O)Nc2ccc(-c3ccncc3)c(Cl)c2)CC1 [TCMDC-139228] | 3.26%
12 | COc1ccc(-c2c3c(=O)n(C)c(=O)n(C)c3c3nnc4ccccc4n23)cc1 [TCMDC-125099] | -11.53%
13 | C=CCn1ccc2c3c(N)nc(N)nc3ccc21 [TCMDC-137995] | 79.96%
14 | OC(CNCc1ccccc1Oc1ccccc1)c1cccc(C(F)(F)F)c1 (centres unmarked) [TCMDC-140397] | 30.17%
15 | COc1ccc(-c2csc(C(=O)NC3CCC(N4CCC(c5ccccc5C)CC4)CC3)c2)cc1 (stereo not drawn) [TCMDC-134109] | 30.06%
16 | CC(Cc1ccc(COc2ccc(CC(CO)NCCc3cccc(Cl)c3)cc2)cc1)NCCc1cccc(Cl)c1 (centres unmarked) [TCMDC-139844] | 116.5%
17 | COc1ccccc1CN1CCC(NC(=O)c2ccc(-c3cccc(C(F)(F)F)c3)s2)CC1 [TCMDC-134355] | 4.957%
18 | COc1ccc(Cl)cc1N1CCN(CCCNC(=O)c2ccc(-c3nc4ccc(C(F)(F)F)cc4[nH]3)c(C)c2)CC1 [TCMDC-140121] | -20.72%
19 | COc1cc(Cc2cnc(N)nc2N)cc(OCCCCC#N)c1OC [TCMDC-138035] | -14.37%
20 | CCCCc1cc(NC2CCN(C)CC2)nc(Nc2ccccc2)n1 [TCMDC-133994] | 6.593%
21 | O=C(Nc1nc(-c2ccccn2)cc2ccccc12)c1cccc(Cl)c1 [TCMDC-123886] | 116.1%
22 | c1ccc(-c2cc3cccc(-c4nc5ccncc5[nH]4)c3o2)cc1 [TCMDC-140516] | 7.065%
23 | CCc1c(C)c2ccc3c(c2oc1=O)CN(CCc1ccc(F)cc1)CO3 [TCMDC-125082] | 34.69%
24 | O=C(/C=C/c1ccc(Cl)c(Cl)c1)NCCC(CN1CCC(c2c[nH]c3ccccc23)CC1)c1ccccc1 (centres unmarked) [TCMDC-139621] | 20.48%

Row | SMILES | % Inhibition
25 | O=C(N[C@H]1CCN(Cc2ccc(OCCCN3CCCCC3)cc2)C1)c1cc(Cl)cc(Cl)c1 [TCMDC-141774] | 21.94%
26 | COc1cccc(CNC(=O)c2cccc(-c3cccc(CN4CCC(N5CCCC5)CC4)c3)n2)c1 [TCMDC-134417] | 25.8%
27 | N=C(N)c1ccc(NN=Cc2ccc(Oc3ccc(C(=N)N)cc3)cc2)cc1 [TCMDC-137493] | 43.38%
28 | CCCc1cc(C)ccc1OCCCON1C(NC(=O)OCC)=NC(NC(=O)OCC)=NC1(C)C [TCMDC-131343] | 12.88%
29 | FC(F)(F)c1cccc(CNCC2CCN(CC3CCCCC3)CC2)c1 [TCMDC-141677] | -8.545%
30 | c1cc(CNCC2CCCO2)cc(-c2cccc(-c3nc4ccccc4[nH]3)c2)c1 (centres unmarked) [TCMDC-133090] | 0.6072%
31 | CN(C)c1ccc(C=C2SC(=N)N(c3nccs3)C2=O)cc1 [TCMDC-125861] | -21.41%
32 | Fc1ccc2nc(-c3ccc(-c4cccc(CN5CCC(CCN6CCCCC6)CC5)c4)cc3)[nH]c2c1 [TCMDC-133933] | 114%
33 | Cc1cc(OCCCN2CCC(NC(=O)c3ccc(Br)cc3)C2)c2ccccc2n1 (stereo not drawn) [TCMDC-136284] | 3.225%
34 | CCCn1c(Sc2ccc(C#N)c([N+](=O)[O-])c2)nnc1-c1ccc(OC)cc1 [TCMDC-135582] | 31.08%
35 | CC(=O)Nc1ccc(C(=O)N2CCN(c3ccnc4cc(Cl)ccc34)CC2)cc1 [TCMDC-133574] | -9.196%
36 | Cc1ccc(NC(=O)c2cc(Br)cc(N3CCC(N(C)C)CC3)c2)cc1F [TCMDC-135144] | -10.77%
37 | Oc1cc2c(cc1CN1CCN(Cc3cccs3)CC1)CCC2 [TCMDC-125012] | 1.025%
38 | Cc1ccc2nc(-c3ccc(C=CC(=O)NCc4ccc(Cl)c(Cl)c4)cc3)[nH]c2c1 [TCMDC-140402] | -29.51%
39 | C=CCn1c(C)cc(C(=O)COc2ccc(S(=O)(=O)N3CCOCC3)cc2[N+](=O)[O-])c1C [TCMDC-124326] | 33.1%
40 | Cc1noc(C)c1-c1cccc(CNCc2cccc(-c3ccc(-c4nc5cc(C(F)(F)F)ccc5[nH]4)s3)c2)c1.O=C(O)C(F)(F)F [TCMDC-133055] | 0.7472%
41 | O=C(Nc1ccc(Br)c(C(F)(F)F)c1)c1cccc([N+](=O)[O-])c1 [TCMDC-123520] | -21.49%
42 | CN1CCN(CCCNCc2cccc(Nc3nccc(Nc4ccc(Oc5ccccc5)cc4)n3)c2)CC1 [TCMDC-138616] | 109.5%
43 | Cc1nc2nc(N)nc(N)c2c(C)c1Cc1ccc(C(F)(F)F)cc1 [TCMDC-137656] | -0.8923%
44 | C=CCC(CC=C)N1C(=O)C(c2ccccc2)(c2ccccc2)N=C1N [TCMDC-136807] | 5.028%
45 | Cc1nc2c(Nc3nc(-c4ccncc4)cs3)ncnc2n1-c1ccccc1Cl [TCMDC-136288] | 72.25%
46 | Cc1cnc(C(=O)Nc2ccc(-c3cccc(-c4nc5ccccc5[nH]4)c3)cc2)cn1 [TCMDC-137026] | -17.4%
47 | COCCNCc1ncsc1-c1ccc2c(Nc3cc(O)c(Cl)cc3F)ccnc2c1 [TCMDC-138441] | 3.438%
48 | O=S(=O)(Nc1cc2c(cc1OCc1ccccc1)CCN(C1CCC1)CC2)c1ccc(-c2ccc(Cl)cc2)cc1 [TCMDC-136027] | -11.35%

Row | SMILES | % Inhibition
49 | Cc1[nH]c2ccccc2c1C1=CCN(CCCCC2(C)C(=O)Nc3ccccc32)CC1 (centres unmarked) [TCMDC-140740] | -83.27%
50 | O=C(NC1CCC(CCN2CCc3ccc(-c4cnccn4)cc3CC2)CC1)c1cccc(-n2cccn2)c1 (centres unmarked) [TCMDC-140329] | 67.17%
51 | O=C(NC1CC1)c1ccc(N2CCCC(COc3ccc4c(c3)CCCC4)C2)nc1 (centres unmarked) [TCMDC-134263] | 18.7%
52 | COc1cc(-c2cc3cc(Cl)c(Cl)cc3[nH]2)ccc1C(=O)NCCC1CCCN1C (centres unmarked) [TCMDC-141287] | -25.11%
53 | CCc1c(CCNCCCCCCNCCc2ccc(Br)cc2)ccc(OC)c1OC [TCMDC-132045] | 110%
54 | Cc1cnc(NCC2CCCCC2)nc1N[C@@H](CC(C)C)C(=O)Nc1ccccc1 [TCMDC-134751] | -31.13%
55 | CCOc1ccc(Br)cc1/C=C/C(=O)Nc1ccc(C2CCN(C)CC2)cc1 [TCMDC-134194] | 61.62%
56 | CN(Cc1ccccc1)C(=O)CCNS(=O)(=O)c1cc(Br)cnc1N [TCMDC-125445] | 18.91%
57 | COc1cc(SC)c(Br)cc1-c1nc2ccncc2[nH]1 [TCMDC-138164] | -13.77%
58 | COc1cc(NC(=O)CCCCCCCCN2CCN(C)CC2)c2ncccc2c1 [TCMDC-138212] | 0.271%
59 | O=C(/C=C/c1c(Cl)cccc1Cl)NC1CCC(CN2CCC(c3c[nH]c4ccncc34)CC2)CC1 (centres unmarked) [TCMDC-140220] | 108.5%
60 | CCCCCCOc1ccc(C(N)=NCc2ccccc2)c2c1CCCC2 [TCMDC-131554] | 15.01%
61 | Cc1ccc(C(=O)Nc2cccc(CN3CCCN(Cc4ccc(O)cc4)CC3)c2)cc1 [TCMDC-141815] | 21.11%
62 | COc1ccc(-c2ccc(CNC3Cc4ccccc4C3)cc2)cc1S(=O)(=O)NCCN1CCCC1 [TCMDC-132472] | 95.39%
63 | O=C(Nc1ccccc1)N(Cc1ccc(-c2cccc(CNCc3ccc4c(c3)OCO4)c2)cc1)C1CCN(Cc2ccccc2)CC1 [TCMDC-140603] | 101.1%
64 | COc1ccc(-c2ccc3c(-c4ccc(F)cc4)cnc(N)c3c2)cn1 [TCMDC-134503] | 16.03%
65 | Clc1cccc(C=NNc2nc(Nc3ccccc3)nc(Nc3ccccc3)n2)c1 [TCMDC-125798] | 24.55%
66 | COc1cc(Cc2cnc(N)nc2N)ccc1OCC(=O)Nc1ccc(C)cc1 [TCMDC-138679] | 5.317%
67 | N#Cc1ccc2c(c1)CCN(CCC1CCC(NC(=O)/C=C/c3cc(Br)cs3)CC1)CC2 (centres unmarked) [TCMDC-139841] | -33.15%
68 | Cc1ccc(N2C(=O)C3C(C2=O)C2(c4ccccc4)C(=O)C3(c3ccccc3)C(c3ccccc3)=C2c2ccccc2)cc1 (stereo not drawn) [TCMDC-124241] | -3.804%
69 | Cc1cc(NC2CCCC2)nc(Nc2ccccc2)n1 [TCMDC-133459] | -35.61%
70 | CCCCCCn1c(Sc2ccc(C#N)c([N+](=O)[O-])c2)nnc1-c1cccs1 [TCMDC-135586] | 11.04%
71 | CCCCCCCC(=O)N[C@@H](Cc1ccccc1)C(=O)N[C@H](C(=O)O)C(C)C [TCMDC-139536] (Octanoyl-Phe-Val-OH) | 1.099%

Reference: PMC4552634, “A New Set of Chemical Starting Points with Plasmodium falciparum Transmission-Blocking Potential for Antimalarial Drug Discovery” (PLoS ONE, 2015)
